Source: PubChem BioAssay
Sampled rows, rich in hits. Any-hit rate of the full collection: about 21%.
CHX counter – affects cycloheximide protein synthesis inhibition readout, counter-screen; cell reporter, cycloheximide protein synthesis inhibition counterscreen; max response, %; actives 12% (n = 300,000); AID 2314; in the data active = max response mostly above about 13%, no sharp cut-off; inactive = mostly below about 14%; note: read at 38.3 µM for the half of the compounds with a filed dose; 0% is about no effect
FBPA Giardia inh – Giardia lamblia aldolase inhibition. A8B2U2. AID 2451. actives 0.71% (n = 290,000). purified Giardia FBPA. Potency, µM (top dose mostly 59.6 µM), for the others: top-dose activity, negative = inhibition, actives largely listed as inhibitors; note: potency is the fitted concentration of half-maximal effect; % is set by controls: 0 for no effect and ±100 for the full control effect; nearly all actives have a fitted effect of over 55% in size
Target sequence (A8B2U2 whole entry, looked up): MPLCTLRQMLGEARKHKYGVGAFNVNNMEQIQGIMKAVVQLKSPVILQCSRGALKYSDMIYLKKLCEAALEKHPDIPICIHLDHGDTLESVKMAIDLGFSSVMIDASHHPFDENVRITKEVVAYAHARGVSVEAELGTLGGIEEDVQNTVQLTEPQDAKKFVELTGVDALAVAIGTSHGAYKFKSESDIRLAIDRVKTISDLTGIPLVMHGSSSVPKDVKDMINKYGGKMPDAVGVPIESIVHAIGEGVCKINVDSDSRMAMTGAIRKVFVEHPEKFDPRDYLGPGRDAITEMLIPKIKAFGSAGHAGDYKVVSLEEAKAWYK
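Giardia FBPA (40 nM reagent) was preincubated 10 min at RT with compound (up to 57.5 uM final), then substrate plus GAPDH/TPI/NAD/arsenate coupling system with diaphorase/resazurin was added; resorufin fluorescence (525/598 nm) was read after 20 min.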
Pf growth 48h – inhibits P. falciparum growth in the first generation, 48 h. P. falciparum luciferase growth in erythrocytes, 48 h. Potency, µM (highest dose often 28.7 µM), without a hit: at the top dose activity change, negative = inhibition, most hits filed as inhibitors. actives 5.9% (n = 310,000). AID 504832; note: potency is the fitted concentration of half-maximal effect; % is set by controls: 0 for no effect and ±100 for the full control effect
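Luciferase-expressing parasites in RBCs, 2% Hct / 0.1% parasitemia final; RPMI 1640 + 0.5% Albumax; 37 C, 5% CO2, one generation; luminescence read-out, lower signal = inhibition.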
Shiga inhibitor – inhibitors of Shiga toxin in Vero cells; inhibition, % at 38.7 µM; actives 9.2% (n = 290,000); Vero cells, Shiga toxin protein synthesis inhibition reporter; in the data active = inhibition mostly above about 28%, no sharp cut-off; inactive = mostly below about 43%; note: 0% is about no effect
NS1 inh – inhibitors of influenza NS1 protein function. Potency, µM (top dose mostly 46.1 µM), for the others: at the top dose activity, positive = more growth. actives 0.4% (n = 270,000); calls by dose curve; note: potency is the fitted concentration of half-maximal effect; actives are rising curves; nearly all actives have a fitted effect of over 50% in size
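Compounds were scored for reversing the slow growth caused by influenza A NS1 in S. cerevisiae, measured by optical density at 600 nm. Assay medium contained 2% galactose at pH 6.0; NS1-free yeast of the same strain were the positive control.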
Pf growth 96h – P. falciparum growth inhibition at 96 hours | P. falciparum luciferase reporter growth, 96 h | Potency, µM (titrated, usually from 28.7 µM), for the others: at the highest dose activity change, negative = inhibition, hits mostly inhibitors | actives 6.9% (n = 320,000); note: potency is the fitted concentration of half-maximal effect; % is set by controls: 0 for no effect and ±100 for the full control effect
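Two parasite generations (96 h, 37 C, 5% CO2) of compound exposure in infected erythrocytes (0.05% parasitemia, 2% hematocrit). Luciferase-reporter P. falciparum; decreased luminescence indicates inhibited growth, aimed at apicoplast-acting delayed death.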
* hit, by the source's call. Unless noted, calls come from the whole dose curve; as a rule, active = well fitted curve in the direction sought with a large enough effect; inconclusive = small, poorly fitted or top-dose-only effect, or another doubt; inactive = no such curve, though single readings can be large; an effect the other way counts as inactive or inconclusive.

What do the screens show for `CCC(=O)Nc1ccc(C(=O)COC(=O)c2sc(C)nc2C)cc1`?
Pf growth 48h: 44.4%; Pf growth 96h: 70.3%

Results for CCOC(=O)c1cc(-c2csc(N/N=C/c3ccccc3Cl)n2)on1 ?
CHX counter: -0.9; FBPA Giardia inh: -0.9%; Pf growth 48h: inconclusive; Shiga inhibitor: -11.8; NS1 inh: 0.4%; Pf growth 96h: 2.62µM*

How did COc1cccc(C(=O)N(Cc2ccco2)c2c(N)n(Cc3ccccc3)c(=O)[nH]c2=O)c1 do in these assays?
Pf growth 48h: -27.9%; Pf growth 96h: inconclusive

Results for COc1ccc(C(=O)Nc2cc(OC)c(Cl)cc2OC)cc1 ?
CHX counter: 13.8; FBPA Giardia inh: -29.7%; Pf growth 48h: 10.4%; Shiga inhibitor: 22.0; Pf growth 96h: 5.22µM*

Results for CC(=O)c1cccc(NC(=O)CCn2c(=O)oc3ccccc32)c1 ?
CHX counter: -3.7; FBPA Giardia inh: -4.1%; Pf growth 48h: 6.8%; Shiga inhibitor: -2.3; NS1 inh: -2.2%; Pf growth 96h: 3.6%

Results for CCN(CC)c1ccc(/C=N/NC(=O)c2ccco2)c(O)c1 ?
CHX counter: 37.5*; FBPA Giardia inh: 13.9%; Pf growth 48h: inconclusive; Shiga inhibitor: 75.7*; NS1 inh: -81.0%; Pf growth 96h: -86.3%

Results for CSCC[C@@H](N)P(C)(=O)O ?
NS1 inh: 0.7%

What do the screens show for `O=C(O)CCn1c(-c2ccccc2)cc2ccccc21`?
CHX counter: 4.7; FBPA Giardia inh: 18.3%; Pf growth 48h: 13.4%; Shiga inhibitor: 12.0; NS1 inh: -33.7%; Pf growth 96h: inconclusive

What do the screens show for `Oc1ccccc1/C=N/NP(=S)(c1ccccc1)c1ccccc1`?
CHX counter: 14.2; FBPA Giardia inh: -5.5%; Pf growth 48h: inconclusive; Shiga inhibitor: 23.3; Pf growth 96h: inconclusive

Results for O=C(N/N=C\c1ccc(Cl)cc1)c1sccc1-n1cccc1 ?
CHX counter: 32.5*; FBPA Giardia inh: 1.3%; Pf growth 48h: 1.2%; Shiga inhibitor: 70.3*; NS1 inh: -10.6%; Pf growth 96h: inconclusive

How did O=C(COC(=O)CNC(=O)c1ccc(Cl)cc1Cl)NC1CCCCC1 do in these assays?
CHX counter: 14.5; Pf growth 48h: 1.1%; Shiga inhibitor: -2.8; NS1 inh: 3.1%; Pf growth 96h: -15.3%

Results for O=C(/C=C/c1cccs1)NCc1ccc2c(c1)OCO2 ?
CHX counter: 37.1*; FBPA Giardia inh: -2.2%; Pf growth 48h: 10.1%; Shiga inhibitor: 33.9*; NS1 inh: 3.8%; Pf growth 96h: -12.0%

What do the screens show for `COCCCn1c(SCC(=O)NC2CCCC2)nnc1-c1ccncc1`?
CHX counter: -4.0; FBPA Giardia inh: 6.9%; Pf growth 48h: 14.8%; Shiga inhibitor: -3.2; NS1 inh: -13.4%; Pf growth 96h: 54.0%

How did CC1=CC(C)(C)N(C(=O)CCl)c2cc(C)ccc21 do in these assays?
CHX counter: 0.4; FBPA Giardia inh: -4.5%; Pf growth 48h: -7.7%; Shiga inhibitor: -3.8; NS1 inh: -1.5%; Pf growth 96h: inconclusive

Results for CC(C(=O)Nc1ccccc1)N(C)Cc1cccs1 (stereo not given) ?
CHX counter: -3.1; FBPA Giardia inh: -3.1%; Pf growth 48h: 3.3%; Shiga inhibitor: -6.7; NS1 inh: -48.1%; Pf growth 96h: 13.8%

What do the screens show for `O=C(N/N=C\c1ccc(Cl)cc1Cl)c1sccc1-n1cccc1`?
CHX counter: 0.8; FBPA Giardia inh: 0.6%; Pf growth 48h: -19.1%; Shiga inhibitor: 17.8; NS1 inh: 3.7%; Pf growth 96h: inconclusive

How did CCOC(=O)c1ccc(CSc2nnc(-c3ccncc3)n2N)cc1 do in these assays?
CHX counter: 40.5*; FBPA Giardia inh: -2.3%; Pf growth 48h: -24.6%; Shiga inhibitor: 77.1; NS1 inh: 0.7%; Pf growth 96h: 23.4%

How did CN(C)C(=O)Oc1ccc(-c2cn3cc(C(F)(F)F)ccc3n2)cc1 do in these assays?
CHX counter: 19.6; FBPA Giardia inh: -7.1%; Pf growth 48h: 110.5%; Shiga inhibitor: 41.0*; NS1 inh: 9.2%; Pf growth 96h: 123.0%

What do the screens show for `Cc1noc(C)c1S(=O)(=O)N1CCCC(C(=O)NCCc2ccc(Cl)cc2)C1` (stereo not given)?
CHX counter: 5.7; FBPA Giardia inh: 3.1%; Pf growth 48h: 11.7µM*; Shiga inhibitor: 11.7; NS1 inh: -3.9%

How did Cn1cnnc1SCC(=O)NCCC(c1ccccc1)c1ccccc1 do in these assays?
CHX counter: -1.4; FBPA Giardia inh: -0.5%; Pf growth 48h: 6.6%; Shiga inhibitor: -12.1; NS1 inh: -0.8%

Results for O=C(/C=C\Nc1ccc2c(c1)OCO2)c1cccs1 ?
CHX counter: 6.9*; FBPA Giardia inh: -7.7%; Pf growth 48h: 24.9%; Shiga inhibitor: 66.5*; NS1 inh: -36.9%; Pf growth 96h: 47.9%

Results for CCN1C(=O)c2cccc3c(S(=O)(=O)NCC4CCCO4)ccc1c23 (stereo not given) ?
CHX counter: 16.9; FBPA Giardia inh: -1.6%; Pf growth 48h: -10.5%; Shiga inhibitor: 17.5; NS1 inh: -11.1%; Pf growth 96h: -23.5%

Results for Cc1cc2ccccc2n1CCNC(=O)c1ccc(Br)o1 ?
CHX counter: 19.0*; FBPA Giardia inh: inconclusive; Pf growth 48h: inconclusive; Shiga inhibitor: 28.4*; NS1 inh: 3.1%; Pf growth 96h: inconclusive

How did O=C(COC(=O)c1ccccc1-n1cnnn1)c1ccc(F)cc1 do in these assays?
Pf growth 48h: 195.3%; Pf growth 96h: 97.0%

How did c1ccc(CNc2oc(-c3ccccc3)nc2-c2cccc3ccccc23)cc1 do in these assays?
FBPA Giardia inh: -3.6%

How did O=C(NCCCN1CCCC1=O)Nc1ccc(Br)cc1Cl do in these assays?
CHX counter: 27.9*; FBPA Giardia inh: -0.1%; Pf growth 48h: 36.4%; Shiga inhibitor: 38.3*; NS1 inh: -0.4%; Pf growth 96h: 10.4µM*

What do the screens show for `Cc1cccc(-n2c(C)cc(C(=O)NC3CCCCC3)c2C)c1`?
CHX counter: 94.1*; FBPA Giardia inh: -23.9%; Pf growth 48h: inconclusive; Shiga inhibitor: 85.1*; NS1 inh: 15.2%; Pf growth 96h: inconclusive

Results for COC(=O)c1cc2oc(C)cc2n1CC(=O)Nc1ccc(C)c(C)c1 ?
CHX counter: -1.6; FBPA Giardia inh: 0.7%; Pf growth 48h: 0.0%; Shiga inhibitor: 22.9; NS1 inh: -11.2%; Pf growth 96h: 1.65µM*
